± gives the standard deviation of the averaged measurements.
What follows are compounds tested on Toxoplasma gondii RH (in HFF) (assay: parasite growth relative to the screen mean (all compounds = 100%); higher = less inhibition of parasite growth). Conditions: 5 µM; 72 h; oxygen 21 %.
Outline: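 Each value is parasite growth expressed against the screen mean, averaged over two screens, where the mean of all compounds = 100%. The screen used 5 µM final compound on confluent human foreskin fibroblasts infected with RH β-Gal–GFP Toxoplasma (MOI 1:5) within 2 h and grown 72 h at 21% O2. Parasite number was measured by a CPRG β-Gal assay against in-plate standard curves.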

Question: How did the parasite growth turn out when `C[N+]1(C)CCc2cc3c(cc2[C@H]1[C@@H]1OC(=O)c2c1ccc1c2OCO1)OCO3` [(-)-Bicuculline methochloride] was run?
Answer: 120 ± 37%

Question: How did the parasite growth turn out when `NCCc1c[nH]c2ccc(O)cc12` [Serotonin] was run?
Answer: 106 ± 15%

Question: For `O=C(O)c1nn(Cc2ccc(Cl)cc2Cl)c2ccccc12` [Lonidamine], which parasite growth is on record?
Answer: 77.9 ± 20%
